This is a sample that favours compounds with a hit; in the whole collection about 13% have one here.
USP30 block = inhibitors of human USP30 deubiquitinase | 5.3% of 47,000 active | Ubiquitin carboxyl-terminal hydrolase 30 (Homo sapiens), Q70CQ3 | purified USP30, Ub-rhodamine cleavage fluorescence | inhibition, % at 25 µM | AID 1645860, 2021
USP8 block = inhibitors of human USP8 deubiquitinase. Ubiquitin carboxyl-terminal hydrolase 8 (Homo sapiens), P40818. purified USP8, Ub-rhodamine cleavage fluorescence, 30 min. inhibition, % at 20 µM. 4.2% of 47,000 active. AID 1645853, 2021
USP17 block = inhibitors of human USP17 deubiquitinase; purified USP17, Ub-rhodamine cleavage fluorescence, 3 h; inhibition, % at 50 µM; 6.5% of 47,000 active; AID 1645855, 2021
USP10 block = inhibitors of human USP10 deubiquitinase. 1.1% of 47,000 active. inhibition, % at 20 µM. purified USP10, Ub-rhodamine fluorescence, 60 min
USP28 block = inhibitors of human USP28 deubiquitinase; Ubiquitin carboxyl-terminal hydrolase 28 (Homo sapiens), Q96RU2; purified USP28, Ub-rhodamine cleavage fluorescence, 30 min; inhibition, % at 25 µM; 3% of 47,000 active
Of the large screens only hits and unclear results are named; the others gave an inactive call. Rule as the data show it: active = inhibition above about 30%; inactive = the rest.

COc1cc(C2SCC(=O)Nc3c2c(-c2ccccc2)nn3-c2ccccc2)cc(OC)c1OC (stereo not drawn)	USP28 block 77
Cn1c(=O)[nH]c2nncnc2c1=O	USP8 block 34, USP17 block 73
O=C(Nc1nc2ccccc2s1)c1cccn(Cc2ccc(Cl)cc2)c1=O	none
CC[C@@]1(O)C[C@H](OC2CC(N(C)C)C(OC3CC(O)C(OC4CCC(=O)C(C)O4)C(C)O3)C(C)O2)c2c(cc3c(c2O)C(=O)c2c(O)ccc(O)c2C3=O)[C@H]1C(=O)OC (stereo partly drawn)	USP17 block 71
Cc1ccc(C2SCC(=O)Nc3c2c(C)nn3C2CCOC(C)(C)C2)cc1 (stereo not drawn)	none
O=C1CSC(c2ccc(Cl)cc2)c2c(-c3ccccc3)nn(-c3ccccc3)c2N1 (stereo not drawn)	USP30 block 32, USP28 block 43
Cc1nn(Cc2ccccc2)c(C)c1C(=O)NC1CCCc2ccccc21 (stereo not drawn)	USP30 block 54
O=C(NCc1cccnc1)c1cccn(Cc2ccc(Cl)cc2)c1=O	USP30 block 32
COC(=O)C(O)(c1ccccc1)C1C(=O)N(C)c2ccccc21 (stereo not drawn)	none
CC1=C(C(=O)OCC(C)C)[C@H]2C[C@@](C)(N1)Oc1ccccc12	none
Cc1ccccc1COc1ccc(C2SCC(=O)Nc3n[nH]c(C)c32)cc1 (stereo not drawn)	USP30 block 41, USP17 block 36
COc1cccc(C2SCC(=O)Nc3c2c(C)nn3-c2nc(C)cc(C)n2)c1 (stereo not drawn)	none
Cc1nn(Cc2ccccc2)c(C)c1C(=O)NCc1ccccc1	none
O=C(c1nc(-c2ccncc2)no1)N1CCC2(CC1)OCCO2	USP8 block 31
CC(C)=CCOC(C)(C)[C@H]1OC2CC[C@@]3(C)C(CCC4Cc5c([nH]c6ccccc56)[C@@]43C)C23OC3[C@@H]1O (stereo partly drawn)	USP30 block 84, USP8 block 40, USP17 block 87, USP10 block 76, USP28 block 88
NC1(c2nnnn2-c2ccccc2)CCCCC1	none (no result: USP30 block, USP28 block)
CCCn1cc(C(=O)NCC2CCCO2)c2cccnc21 (stereo not drawn)	none
Cc1cc(C)nc(-n2nc(C)c3c2NC(=O)CSC3c2ccccc2F)n1 (stereo not drawn)	USP30 block 87, USP17 block 37
COC12c3c(C)cc(O)c4c(=O)occ(c34)C(=O)C1C13COC(=O)c4c(O)cc(C)c(c41)C(=O)C2C3OC(C)=O (stereo not drawn)	none
Cc1nn(C2CCOC(C)(C)C2)c2c1C(c1ccc(F)cc1)SCC(=O)N2 (stereo not drawn)	none
COc1cccc2c1NC(=O)C21CCN(C(=O)Nc2ccc(F)cc2)CC1	none
CN(C)C(=O)Oc1ccc2c(=O)c(-c3ccc4c(c3)OCCO4)coc2c1	none
Cc1nc(CN2CC[C@H]3CO[C@H](CNc4ncccn4)[C@H]3C2)cs1	none
CC(C)=CCCC1(C)C=Cc2c(O)c3c(c(CC=C(C)C)c2O1)OC12C(=CC4CC1C(C)(C)OC2(C/C=C(/C)C(=O)O)C4=O)C3=O (stereo not drawn)	USP30 block 71, USP8 block 73, USP17 block 89, USP10 block 82, USP28 block 82
c1cnc(NC[C@H]2OC[C@H]3CN(Cc4ccncc4)CC[C@H]32)nc1	none (no result: USP17 block)
O=C(NCC1CC[C@@]2(CNCCOC2)O1)c1cccnc1 (stereo partly drawn)	none
C=Cc1cc(OC)c2c(c1)c(=O)oc1c2cc(OC)c2c(O)ccc(C3OC(C(C)O)C(O)C3O)c21 (stereo not drawn)	none
CC(=O)O[C@H]1[C@]2(O)C[C@]34SS[C@](CO)(C(=O)N3[C@@H]2C[C@@]12O[C@@H](C)C(C)(C)C2=O)N(C)C4=O	USP30 block 63
Cc1cccc(C)c1-n1nnnc1C1(N)CCC(C)CC1 (stereo not drawn)	USP30 block 33
COc1ccc(C[C@H]2C(=O)N[C@@H](C)C(=O)N(C)[C@H]3Cc4ccc(cc4)Oc4cc(ccc4O)C[C@@H](C(=O)N[C@H](C)C(=O)N[C@@H](CCC(=O)O)C(=O)N2C)N(C)C3=O)cc1	none
O=C(NCc1ccccn1)c1cc2cccnc2n(Cc2ccccc2)c1=O	none
CC[C@@]1([C@@H]2O[C@@H]([C@H]3O[C@@](O)(CO)[C@H](C)C[C@@H]3C)C[C@@H]2C)CC[C@H]([C@]2(C)CC[C@]3(C[C@H](O)[C@@H](C)[C@@H]([C@@H](C)[C@@H](O)[C@H](C)C(=O)O)O3)O2)O1	none
COc1cc(=O)oc(/C=C/C=C/C=C/C(C)=C/[C@@]2(C)O[C@@H](C)[C@@](C)(O)[C@@H]2O)c1C	none
CCOC(=O)c1c(C)n(C2CC2)c2ccc(OC)cc12	USP28 block 37
C[C@@H]1O[C@H](OC2[C@H](O)[C@H](O)C(O)[C@H](O)[C@H]2O)[C@H](N)C[C@@H]1N=C(N)C(=O)O (stereo partly drawn)	none
CN=C(N)NCCC/C=C/CCC[C@H](C)C[C@H](C)C1OC(=O)C(C)C(O)/C=C/C(C)C(O)CC(O)C(C)C(O)CCC(C)C(O)CC2(O)OC(CC(OC(=O)CC(=O)O)CC(O)CC(O)C(C)C(O)/C=C/C=C/C1C)CC(O)C2O (stereo partly drawn)	USP17 block 32, USP28 block 34
CC1=C(O)C(=O)C=C2C1=CC=C1[C@@]2(C)CC[C@@]2(C)[C@@H]3C[C@](C)(C(=O)O)CC[C@]3(C)CC[C@]12C	USP8 block 46, USP17 block 54, USP10 block 81, USP28 block 64
CN1C(=O)C23SSC1(CO)C(=O)N2C1Nc2ccccc2C1(C12c4ccccc4NC1N1C(=O)C4(CO)SSC1(C(=O)N4C)C2O)C3O (stereo not drawn)	none
CCN(CC)C(=O)c1ccc(NC(=O)CN2CCc3cc(OC)c(OC)cc3C2)cc1	USP8 block 40
COc1ccccc1NC(=O)N1CCC2(CC1)C(=O)Nc1c(OC)cccc12	none
CC12CCC3C(C=CC4=CC(=O)CCC43C)C1CCC2=O (stereo not drawn)	none
CO[C@@H]1C[C@@H](C[C@H]2CC[C@H](C)[C@H]([C@@H](C)C(=O)O)O2)O[C@]2(O[C@](C)([C@H]3CC[C@@](C)([C@@H]4O[C@@H]([C@H]5O[C@@](O)(CO)[C@H](C)C[C@@H]5C)C[C@@H]4C)O3)C[C@H]2C)[C@@H]1C	USP30 block 34
O=C(Nc1ccccn1)c1c(O)c2ccccc2n(Cc2ccccc2)c1=O	USP8 block 69
Cc1ccc(C)c(Cn2cccc(C(=O)Nc3ccccn3)c2=O)c1	USP28 block 34

Screens from PubChem BioAssay.
